High-throughput results from PubChem BioAssay.
DAX1 inh-1: inhibitors of DAX1 repression of SF-1 activated StAR promoter. HEK293T StAR-luciferase reporter, SF-1/DAX-1 repression relief. 370,000 compounds, 1.1% hits. inhibition, % at 6.8 µM;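 active = inhibition above the mean over all tested compounds plus 3 SD, cut at about 3.6% in these data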;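 also: 0% = DAX-1 cells with DMSO and 100% = cells lacking DAX-1 with DMSO; higher inhibition means more luminescence from relief of DAX-1 repression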
AHR act: activates the human aryl hydrocarbon receptor | AHR-responsive luciferase reporter cells, luminescence | activation, % at 5 µM | 320,000 compounds, 2.5% hits; in the data active = activation above about 47%;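 also: 0% = vehicle wells and 100% = reference agonist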
hcDAF12 agonist: H. contortus DAF-12 activation, primary screen | HEK293 hcDAF-12 lit1-tk-luc reporter, luminescence; 0% DMSO, 100% Δ7-dafachronic acid | activation, % at 6.8 µM | 370,000 compounds, 1.4% hits;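 active = activation above the mean of all tested compounds plus 3 SD, cut at about 5.5% in these data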;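 also: 100% = response to 3 µM Δ7-dafachronic acid high control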
DAX1 inh-2: NR0B1 (DAX1) inhibition; inhibition, % at 6.75 µM; P51843; AID 504766; 340,000 compounds, 0.99% hits; HEK293 Gal4-DAX1 luciferase reporter, luminescence;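 active = inhibition above the mean over all tested compounds plus 3 SD, cut at about 4.2% in these data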;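 also: 0% = DAX1-transfected cells with DMSO and 100% = empty-vector control cells with DMSO; inhibition shows as a rise in luminescence from relieved DAX1 repression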
Target sequence (P51843 207-470 limits assumed): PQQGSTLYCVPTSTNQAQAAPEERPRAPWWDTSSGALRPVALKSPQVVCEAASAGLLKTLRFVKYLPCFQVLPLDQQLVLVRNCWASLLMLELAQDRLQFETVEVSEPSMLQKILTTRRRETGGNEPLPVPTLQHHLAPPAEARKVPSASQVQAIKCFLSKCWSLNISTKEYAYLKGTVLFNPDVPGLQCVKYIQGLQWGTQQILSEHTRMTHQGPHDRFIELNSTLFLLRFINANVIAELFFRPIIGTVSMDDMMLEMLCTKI
ssDAF-12 act: S. stercoralis DAF-12 activation, primary screen; HEK293 ssDAF-12/GRIP1 lit1-tk-luc reporter, luminescence; % of 3 µM dafachronic acid response; activation, % at 6.8 µM; 370,000 compounds, 1% hits;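 active = activation above the mean over all tested compounds plus 3 SD, cut at about 0.9% in these data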;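 also: 0% = DMSO-only wells and 100% = 3 µM delta7-dafachronic acid wells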
hgDAF12 agonist: activates the H. glycines DAF-12 receptor ligand-binding domain | HEK293 GAL4-hgDAF12 UAS-luciferase reporter, agonist luminescence; normalized to butyrate control | activation, % at 6.8 µM | 370,000 compounds, 1.8% hits | AID 687014;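 active = activation above a cutoff set at the mean of all screened compounds plus 3 SD, cut at about 10% in these data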;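 also: 0% = DMSO wells and 100% = sodium butyrate wells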
AHR act confirm: confirmation of human aryl hydrocarbon receptor activators; shares compounds with AHR act; AID 2845; activation, % at 9 µM; human cells, AHR-responsive luciferase reporter, luminescence; 2,300 compounds, 87% hits; in the data active = activation above about 49%;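 also: HepG2 hepatoma cells carrying a DRE-driven firefly luciferase reporter; 0% = vehicle wells and 100% = reference agonist wells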
PXR act counter: PXR activation, counter-screen for AHR activators | shares compounds with AHR act | cell-based PXR reporter, luciferase luminescence | activation, % at 11.6 µM | 2,300 compounds, 88% hits; in the data active = activation above about 11%;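 also: human hepatoma DPX-2 cells expressing full-length human PXR; 0% = DMSO and 100% = reference agonist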
Numbers without * were called inactive. Compounds with a hit are over-represented: about 5.7% of the library has one in this group of screens.

Screening Cc1cccc(NC(=O)Nc2ccccn2)c1C returned DAX1 inh-1 1, AHR act 13, hcDAF12 agonist 0, DAX1 inh-2 3, ssDAF-12 act -1 and hgDAF12 agonist 0.
`Cc1ccc(Cc2nc(-c3cccnc3)no2)cc1` gave DAX1 inh-1 -1, AHR act -3, hcDAF12 agonist -2, DAX1 inh-2 1, ssDAF-12 act 0 and hgDAF12 agonist 3.
`COc1ccc(Oc2ccc(N/C=C3\CCCC3=O)cc2)cc1` gave DAX1 inh-1 -1, AHR act 5, hcDAF12 agonist -1, DAX1 inh-2 -2, ssDAF-12 act -1 and hgDAF12 agonist 2.
`Cc1ccc(NC(=O)COc2ccccc2)cc1S(=O)(=O)N1CCCCCC1` gave DAX1 inh-1 -3, AHR act 1, hcDAF12 agonist -2, DAX1 inh-2 -2, ssDAF-12 act -1 and hgDAF12 agonist -2.
`COC(=O)c1ccccc1NC(=O)Cn1ccnc1` gave DAX1 inh-1 0, AHR act 104*, hcDAF12 agonist -1, DAX1 inh-2 0, ssDAF-12 act -2, hgDAF12 agonist 0 and AHR act confirm 84*.
For C[C@H](O)[C@@H]1C(=O)N2CCc3c([nH]c4c(-c5ccccc5)cccc34)[C@@H]2C[C@@H]1N(C)C(=O)Nc1cccc2ccccc12 the results were DAX1 inh-1 0, hcDAF12 agonist 2, ssDAF-12 act -1 and hgDAF12 agonist -3.
For O=C(Nc1cccc2ccccc12)c1cc2c(cc1Br)OCO2 the results were DAX1 inh-1 0, AHR act 82*, hcDAF12 agonist 2, DAX1 inh-2 -1, ssDAF-12 act -1, hgDAF12 agonist 0, AHR act confirm 95* and PXR act counter 120*.
Nc1sc(-c2ccccc2)cc1C(=O)NCCc1ccc(Cl)cc1 was read as DAX1 inh-1 2, hcDAF12 agonist -1, ssDAF-12 act -1 and hgDAF12 agonist 0.
For COc1cccc(C(=O)NNC(=O)C2CC(C)=C(C)CC2C(=O)O)c1 (centres undefined) the results were DAX1 inh-1 0, AHR act 6, hcDAF12 agonist 0, DAX1 inh-2 0, ssDAF-12 act -1 and hgDAF12 agonist 1.
O=C(O)CCc1ccc(-c2ccccc2)n1CC(=O)O was read as DAX1 inh-1 0, AHR act -1, hcDAF12 agonist -1, DAX1 inh-2 0, ssDAF-12 act -1 and hgDAF12 agonist 1.
Screening CCCNC(=O)c1ccc(COc2cccc3ccccc23)o1 returned DAX1 inh-1 0, AHR act 31, hcDAF12 agonist -2, DAX1 inh-2 -1, ssDAF-12 act -1 and hgDAF12 agonist 1.
For C=CCn1c(NC(=O)c2ccc(C)cc2)nc2ccccc21 the results were DAX1 inh-1 1, AHR act 99*, hcDAF12 agonist 4, DAX1 inh-2 1, ssDAF-12 act 0, hgDAF12 agonist 7, AHR act confirm 93* and PXR act counter 29*.
Cc1nc(NCCCn2ccnc2)c2oc3ccccc3c2n1 was read as DAX1 inh-1 0, AHR act 79*, hcDAF12 agonist 1, DAX1 inh-2 -1, ssDAF-12 act -1, hgDAF12 agonist 1, AHR act confirm 110* and PXR act counter 23*.
For Cc1ccc2nc(-c3ccncc3)[nH]c2c1 the results were DAX1 inh-1 3, AHR act 134*, hcDAF12 agonist 4, DAX1 inh-2 4, ssDAF-12 act 0, hgDAF12 agonist 11*, AHR act confirm 87* and PXR act counter 21*.
